Results filed as inconclusive are left out. Activity calls are given as the source filed them. Unless noted, calls follow the shape of the dose curve; as a rule, active = well fitted cell-killing curve with a large enough effect; inconclusive = small, poorly fitted or top-dose-only effect, or effect the other way; inactive = no such curve, though single readings can be large or run the other way.

A short description of experiment [1]: Quantitative High-Throughput drug screen in 47 multiple myeloma cell lines against the NCATS MIPE library collection: KMS34_JCRB cell viability assay (AID 1918985). Also: nearly all actives have a fitted effect of over 40% in size. Put shortly: (§1)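 Readout: median RLU from CellTiter-Glo after 5 min at room temperature. Preceding step was 48 h drug treatment of 500 cells/well at 37 °C, 5% CO2, with DMSO-only and media-only control wells.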

A short description of experiment [2]: Quantitative High-Throughput drug screen in 47 multiple myeloma cell lines against the NCATS MIPE library collection: OCIMY7_PLB cell viability assay (AID 1918987). Also: nearly all actives have a fitted effect of over 65% in size. Put shortly:
as §1

Experiment [3] is described as follows: Quantitative High-Throughput drug screen in 47 multiple myeloma cell lines against the NCATS MIPE library collection: OCIMY5_PLB cell viability assay (AID 1918988). Also: nearly all actives have a fitted effect of over 65% in size. Put shortly: as §1
The nature of experiment [4]: Quantitative High-Throughput drug screen in 47 multiple myeloma cell lines against the NCATS MIPE library collection: OPM1_PLB cell viability assay (AID 1918989). Also: nearly all actives have a fitted effect of over 40% in size. Put shortly:
as §1

Experiment [5] in a line: Quantitative High-Throughput drug screen in 47 multiple myeloma cell lines against the NCATS MIPE library collection: SKMM1_PLB cell viability assay (AID 1919863). Also: nearly all actives have a fitted effect of over 35% in size. Particulars: SKMM1 myeloma viability, CellTiter-Glo ATP, 48 h; viability: stronger effect = lower value. Summed up: as §1
Experiment [6] in a line: Quantitative High-Throughput drug screen in 47 multiple myeloma cell lines against the NCATS MIPE library collection: U266_ATCC cell viability assay (AID 1919864). Also: nearly all actives have a fitted effect of over 35% in size. Summed up: as §1
A short description of experiment [7]: Quantitative High-Throughput drug screen in 47 multiple myeloma cell lines against the NCATS MIPE library collection: XG6_PLB cell viability assay (AID 1919865). Also: nearly all actives have a fitted effect of over 40% in size. Put shortly: as §1
Experiment [8] in a line: Quantitative High-Throughput drug screen in 47 multiple myeloma cell lines against the NCATS MIPE library collection: XG1_PLB cell viability assay (AID 1919866). Also: nearly all actives have a fitted effect of over 35% in size. Put shortly:
as §1

A short description of experiment [9]: Quantitative High-Throughput drug screen in 47 multiple myeloma cell lines against the NCATS MIPE library collection: VP6_DJ cell viability assay (AID 1919867). Also: nearly all actives have a fitted effect of over 40% in size. Put shortly:
as §1

Experiment [10] is described as follows: Quantitative High-Throughput drug screen in 47 multiple myeloma cell lines against the NCATS MIPE library collection: UTMC2_PLB cell viability assay (AID 1919868). Also: nearly all actives have a fitted effect of over 55% in size. Particulars: CellTiter-Glo ATP luminescence, 48 h; viability (% of DMSO control): at 45.8 µM (top of the series) unless noted. Put shortly: as §1
On the technique in general: ATP-based viability assays read luminescence as a measure of living cells.

Experiment [11] is described as follows: Quantitative High-Throughput drug screen in 47 multiple myeloma cell lines against the NCATS MIPE library collection: PE2_PLB cell viability assay (AID 1919869). Also: nearly all actives have a fitted effect of over 35% in size. Put shortly:
as §1

Experiment [12] is described as follows: Quantitative High-Throughput drug screen in 47 multiple myeloma cell lines against the NCATS MIPE library collection: PCM6_Riken cell viability assay (AID 1919870). Also: nearly all actives have a fitted effect of over 30% in size. Summed up:
as §1

The nature of experiment [13]: Quantitative High-Throughput drug screen in 47 multiple myeloma cell lines against the NCATS MIPE library collection: RPMI8226_ATCC cell viability assay (AID 1919871). Also: nearly all actives have a fitted effect of over 30% in size. Summed up:
as §1

Experiment [14] in a line: Quantitative High-Throughput drug screen in 47 multiple myeloma cell lines against the NCATS MIPE library collection: OPM2_DSMZ cell viability assay (AID 1919872). Also: nearly all actives have a fitted effect of over 30% in size. Put shortly: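 CellTiter-Glo ATP luminescence gave viability after 48 h compound treatment at 37C of 500 multiple myeloma cells per well. Normalisation used DMSO-only wells as 100% and media-only wells as 0% viability; primary qHTS of approved and investigational drugs.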

A short description of experiment [15]: Quantitative High-Throughput drug screen in 47 multiple myeloma cell lines against the NCATS MIPE library collection: KMS11_JCRBsus cell viability assay (AID 1919873). Also: nearly all actives have a fitted effect of over 50% in size. Put shortly: as §1
The nature of experiment [16]: Quantitative High-Throughput drug screen in 47 multiple myeloma cell lines against the NCATS MIPE library collection: KMS28BM_JCRB cell viability assay (AID 1919874). Also: nearly all actives have a fitted effect of over 35% in size. Put shortly:
as §1

Experiment [17] is described as follows: qHTS drug screen for cell cycle checkpoint inhibitors in PARPi-resistant BRCA-mutant ovarian cancer cell lines. (AID 1963452; calls by dose curve). Particulars: PEO1/OlaR viability, CellTiter-Glo luminescence, 96 h; for Z-AUC: stronger effect = lower value. Put shortly:
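PEO1, PEO4 and PEO1/OlaR ovarian cancer cells, 600 per well, exposed 96 h at 37C to a dilution series. Viability read by CellTiter-Glo luminescence, normalized to DMSO and empty wells; activity summarized as Z-AUC.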
On the technique in general: qHTS replaces the single test concentration by a dilution series.

Experiment [18] can be described thus: qHTS for identification of novel therapeutic agents for treatment of microphthalmiaassociated transcription factor (MiT) renal cell carcinoma (RCC) (AID 1963991; calls by dose curve). The note with it: CellTiter-Glo, 48 h; for Potency: active = Z-AUC below -0.8 in all three lines; for z-score: stronger effect = lower value. Put shortly: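 Three TFE3-fusion RCC lines (UOK109, UOK124, UOK145), 500 cells/well in complete medium, were treated with MIPE 4.0 compounds for 48 hours at 37 C. Viability was by CellTiter-Glo luminescence, normalized to DMSO (100%) and empty wells (0%); curves fitted over 11 concentrations.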

The mark [19] stands for this setting: measured here: PEO1 parental Z-AUC.
[20] abbreviates: TFE3-RCC UOK109 viability, measured here: UOK109 Z-AUC.
The mark [21] stands for this setting: TFE3-RCC viability, measured here: UOK124 Z-AUC.
The mark [22] stands for this setting: TFE3-RCC viability, measured here: UOK145 Z-AUC.
Potency is read from the fitted curve at half-maximal effect.

Regarding `COc1ccc(F)c(F)c1C(=O)c1cnc(NC2CCN(S(C)(=O)=O)CC2)nc1N`, the Potency is 1320 nM (active) in [1]; 1660 nM (active) in experiment [2]; 1320 nM (active) in experiment [3]; 1870 nM (active) in [4]; 2960 nM (active) in [5]; 2640 nM (active) in [6]. Besides, the Potency is 1050 nM (active) in experiment [7]; 1660 nM (active) in experiment [8]; 935 nM (active) in [9]; 2350 nM (active) in experiment [10]; 2090 nM (active) in experiment [11]; 743 nM (active) in experiment [12]. Besides, the Potency in experiment [13] was 2960 nM (active); in [14], 3320 nM (active); in [15] it was 1480 nM (active); in [16] it was 3320 nM (active); in experiment [17], 871 nM (active). The Z-AUC is -1.69 in [17] (setting [19]) and -1.31 in [17] (measured here: PEO4 Z-AUC).
As to `Cc1cnc(Nc2ccc(F)cc2Cl)nc1-c1c[nH]c(C(=O)N[C@H](CO)c2cccc(Cl)c2)c1`, the Potency in [1] is 23500 nM (active); in experiment [2], 4690 nM (active); in [3], 18700 nM (active); in experiment [4] it was 20900 nM (active); in experiment [5] it was 20900 nM (active); in experiment [6], 20900 nM (active). For the same compound, the Potency in experiment [7] was 3720 nM (active); in [8], 13200 nM (active); in [9], 5260 nM (active); in [10], 18700 nM (active); in experiment [11], 6620 nM (active); in experiment [12], 18700 nM (active). For the same compound, the Potency in [13] was 20900 nM (active); in experiment [14] it was 18700 nM (active); in [15], 16600 nM (active); in experiment [16], 20900 nM (active). Also, the results for the Z-AUC in experiment [17], in experiment [17] (setting [19]) and in experiment [17] (measured here: PEO4 Z-AUC) were 0.276 (inactive), 0.0916 and 0.18, respectively.
Turning to `CC(C)c1cc(C(=O)N2Cc3ccc(CN4CCN(C)CC4)cc3C2)c(O)cc1O`, the Potency is 235 nM (active) in experiment [1]; 26.4 nM (active) in experiment [2]; 105 nM (active) in experiment [3]; 118 nM (active) in experiment [4]; 418 nM (active) in experiment [5]; 209 nM (active) in experiment [6]. Also, the Potency in experiment [7] is 296 nM (active); in experiment [8], 148 nM (active); in experiment [9], 148 nM (active); in experiment [10], 372 nM (active); in [11], 296 nM (active); in experiment [12], 935 nM (active). Further, the Potency was 264 nM (active) in experiment [13]; 332 nM (active) in experiment [14]; 105 nM (active) in experiment [15]; 235 nM (active) in experiment [16]; 418 nM (active) in experiment [18] (TFE3-RCC UOK109 viability). The Z-AUC was -1.06 (inactive) in experiment [17], -0.777 in [17] (setting [19]) and -0.0282 in experiment [17] (measured here: PEO4 Z-AUC). Also, the z-score in experiment [18] (setting [20]) was -0.923; in experiment [18] (setting [21]), -0.898; in experiment [18] (setting [22]), -0.85.
For the compound `CC(C)C[C@H](NC(=O)CNC(=O)c1cc(Cl)ccc1Cl)B(O)O`, the Potency is 59 nM (active) in experiment [1]; 41.8 nM (active) in experiment [2]; 37.2 nM (active) in experiment [3]; 46.9 nM (active) in [4]; 296 nM (active) in [5]; 83.3 nM (active) in [6]. The Potency is 37.2 nM (active) in experiment [7]; 46.9 nM (active) in [8]; 37.2 nM (active) in [9]; 418 nM (active) in experiment [10]; 41.8 nM (active) in experiment [11]; 66.2 nM (active) in [12]. Further, the Potency in experiment [14] is 132 nM (active); in [15], 52.6 nM (active); in experiment [16], 66.2 nM (active); in experiment [18] (TFE3-RCC UOK109 viability), 372 nM (active). Moreover, the results for the Z-AUC in experiment [17], in experiment [17] (setting [19]) and in experiment [17] (measured here: PEO4 Z-AUC) were -0.869 (inactive), -1.48 and -1.83, respectively. Also, the z-score in experiment [18] (setting [20]) is -1.3; in [18] (setting [21]), -1.47; in experiment [18] (setting [22]) it was -2.81.

The record behind these values is PubChem BioAssay (NCATS).
